# According to PubChem BioAssay (EPA / NIEHS):
# Calls of active or inactive are those of the source. How the source made its calls: active means hit-call score of the fitted dose curve at least 0.9, where 1 is the maximum; inactive means score below 0.9.
# Test: CCTE_Simmons_MITO_max_resp_rate: CCTE's HepG2 Seahorse XF Respirometric Screening Assay at Maximal Respiratory State [uncoupled], Simmons Lab (AID 2284002)
# Settings: actives raise or lower the signal
# Experimental: CCTE_Simmons_MITO is cell-based, respirometric assay using HepG2 cells and a Seahorse XF Analyzer to measure oxygen consumption rates over four temporal phases spanning a total of 72 minutes: pre-injection (pre-treatment), basal (following test compound injection), maximal (following FCCP uncoupler injection), and inhibited (following rotenone/antimycin A injection)CCTE_Simmons_MITO_max_resp_rate is one of 4 assay components calculated from the CCTE_Simmons_MITO assay. It is designed to make measurements of maximal respiration using a form of respirometric reporter, as detected with […] signals by Seahorse XF96 technology. Data from the assay component CCTE_Simmons_MITO_max_resp_rate was analyzed at the endpoint, CCTE_Simmons_MITO_max_resp_rate_OCR, with bidirectional fitting relative to DMSO as the negative control and baseline of activity. Using a type of respirometric reporter, measures of maximal respiration for gain or loss-of-signal activity can be used to understand cellular oxygen consumption as it relates to cellular respiration. To generalize the intended target to other relatable targets, this assay endpoint is annotated to the mitochondria intended target family, where the subfamily is respiration.
# Test chemicals were administered as a titrated series of 7 concentrations from 125 nM up to 100 uM [final] prior to kinetic endpoint detection at 6 minute intervals [3 min mix followed by 3 minutes measure] for 72 minutes. Three biological replicates of technical singles were run for every chemical concentration tested. Dimethylsulfoxide [DMSO] was used as the vehicle control. The electron transport chain inhibitor fenpyroximate was used as the positive control for decreased basal respiration and was administered as a titrated series of 6 concentrations from 250 nM up to 2.75 uM [final] with technical triplicates for the top concentration only. The uncoupler 2,4-dintirophenol was used as the positive control for increased basal respiration and was administered as a titrated series of 6 concentrations from 938 nM up to 40 uM [final] with technical triplicates for the top concentration only. A Seahorse XF Analzyer is required to measure the response.
SMILES,AC50,outcome
COc1cccc(-c2ccc(/C=C\CN3CCCCCC3)cc2Cl)c1,65.8 µM (active),–
COc1ccc(/C=C/S(=O)(=O)NC(=O)c2ccc(C)cc2Cl)cc1,15.2 µM (active),–
CCCCCCc1ccc(O)cc1O,41.4 µM (active),–
C=CCCCCCCCCC(=O)O,–,inactive
Nc1cccc(N)c1,–,inactive
CC(C)c1cccc(C(C)C)c1N1C(=O)c2ccc(O)cc2C1=O,20.3 µM (active),–
Cc1ccc(N)cc1O,60.5 µM (active),–
CC(C)CC(C)(O)C#CC(C)(O)CC(C)C (configuration not stated),37.8 µM (active),–
O=C(O)c1cccc(N(Cc2cccnc2)c2ccc(OC(F)F)c(OC(F)F)c2)c1,–,inactive
Cn1c(=O)cc(Oc2ccc(F)cc2F)c2cnc(NCC(C)(C)O)nc21,–,inactive
Cc1c(-c2cccnc2)c2ccccc2n1CCCCC(=O)O,–,inactive
Cc1[nH]cnc1C[C@H]1CCc2c(C)c3ccccc3n2C1=O,–,inactive
Fc1ccccc1[C@@H](F)COC1CCC(Nc2ncnc3[nH]ncc23)CC1 (some centres not stated),13.8 µM (active),–
CCOC(=O)COc1ccc2c(c1)CC(NCC(O)c1cccc(Cl)c1)CC2 (configuration not stated),62.7 µM (active),–
COc1ccc2sc(C(=O)Nc3nnn[nH]3)c(OC(C)C)c2c1,–,inactive
CCn1nc(Cc2ccccc2)cc1C1CCN(C[C@H]2C[C@H](N(C)[C@@H](C(=O)O)C(C)C)C[C@@H]2c2cccc(F)c2)CC1,–,inactive
CC(C)=CCC/C(C)=C/CO,–,inactive
CCOC(=O)c1ccc(C2CCC(NC[C@H](O)COc3ccc(O)c(NS(C)(=O)=O)c3)CC2)cc1 (some centres not stated),–,inactive
CC(C)=CCCC(C)=CC=O,–,inactive
CCOc1cccc(-n2cc(C(=O)N3CCN(c4cc(C(=O)O)c5ccccc5c4)CC3)nc2-c2ccc(C)cc2)c1,–,inactive
O=C(CCCCCCCCc1cccnc1)N1CCC(C=C(c2ccccc2)c2ccccc2)CC1,–,inactive
O=c1[nH]c2ccc(S(=O)CCN3CCC(Cc4ccc(F)cc4)CC3)cc2o1 (configuration not stated),35.5 µM (active),–
